Results taken from the supplement of paper PMC10849652.
The full data set covers some 8,800 targets. This sample favours those with a hit. About 0.5% of all pairs of compound and target were hits.

How the values were obtained:
Test in all cases: log2 fold change, soluble protein after heating vs DMSO (PISA); higher = thermal stabilisation; K562 lysate, 10 uM; active = over 0.2 and 3.5 SD of the protein, either way, in both replicates (recomputed)
erlotinib = compound: C#Cc1cccc(Nc2ncnc3cc(OCCOC)c(OCCOC)cc23)c1 [erlotinib]
How it was run: (§1)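 K562 pellets were dounce-homogenised in PBS pH 7.4 with 1 mM MgCl2, and the crude extract at 1 mg/mL protein was treated with 10 μM compound for 30 min. Aliquots were heated for 3 min across 48°C-58°C, pooled, and brought to 0.5% NP-40 at 4°C; soluble protein was the supernatant after 21,000xg for 90 min. Soluble protein was quantified by TMTpro 16plex LC-MS/MS with channel sums equalised, and reported as log2 fold change in thermal stability against DMSO controls, with values from duplicates.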

[1] = compound: C/C(=N\NC(=O)C1=CC(=CC=C1)S(=O)(=O)N2CCOCC2)/C3=C(C=CC(=C3)Cl)O
How it was run: as §1

[2] = compound: C1=CC(=CC=C1C2=NC3=C(N2)C=C(C=C3)C(=O)N)OC4=CC=C(C=C4)Cl
How it was run: as §1

[3] = compound: C1=CC2=C(C=CC(=C2)/C=C\3/C(=O)NC(=NCC4=CC=CS4)S3)N=C1
How it was run: as §1

[4] = compound: C1=CC2=NC=CN=C2C=C1/C=C/3\C(=O)NC(=O)S3
How it was run: as §1

[5] = compound: C1=CC=C(C=C1)C2=NC(=C(N2)C3=CC=NC=C3)C4=CC(=C(C=C4)Cl)O
How it was run: as §1

[6] = compound: C1=CC=C2C(=C1)C3=NNC4=CC=CC(=C43)C2=O
How it was run: as §1

[7] = compound: C1CCN(C1)C(=O)NC2=CC=CC(=C2)NC3=NC=C(C(=N3)NCCC4=CN=CN4)Br
How it was run: as §1

[8] = compound: C1CN(CCC1(CC2=CC=C(C=C2)Cl)N)C3=NC=NC4=C3C=CN4
How it was run: as §1

IRAK-1-4 Inhibitor I = compound: C1COCCN1CCN2C3=CC=CC=C3N=C2NC(=O)C4=CC(=CC=C4)[N+](=O)[O-] [IRAK-1-4 Inhibitor I]
How it was run: as §1

ibrutinib = compound: C=CC(=O)N1CCC[C@@H](n2nc(-c3ccc(Oc4ccccc4)cc3)c3c(N)ncnc32)C1 [ibrutinib]
How it was run: as §1

[9] = compound: CC(=O)c1cnc2ccc(-c3cc(Cl)c(O)c(Cl)c3)nc2c1N[C@H]1CC[C@H](CN(C)C)CC1
How it was run: as §1

ralimetinib = compound: CC(C)(C)Cn1c(N)nc2ccc(-c3[nH]c(C(C)(C)C)nc3-c3ccc(F)cc3)nc21 [ralimetinib]
How it was run: as §1

[10] = compound: CC(C)(O)CC(=O)NCCn1ccc2ncnc(Nc3ccc(Oc4cccc(C(F)(F)F)c4)c(Cl)c3)c21
How it was run: as §1

[11] = compound: CC(C)C1=C2N=C(C=C(N2N=C1)NCC3=CC=CC=C3)NCCCCCCN
How it was run: as §1

[12] = compound: CC1=C(C(CC(=O)N1)C2=CC=C(C=C2)C(F)(F)F)C(=O)NC3=C(C=C4C(=C3)C=NN4)F
How it was run: as §1

[13] = compound: CC1=C(C2=C(C=C1)C(=O)C3=CC=CC=C3N2CCCN)C
How it was run: as §1

[14] = compound: CC1=C(C=C(C=C1)NC(=O)C2=CC(=CC=C2)C(C)(C)C#N)NC3=CC4=C(C=C3)N=CN(C4=O)C
How it was run: as §1

[15] = compound: CC1=C(C=C(C=C1)NC(=O)C2=CC(=CC=C2)N(C)C)NC(=O)C3=CC=C(C=C3)O
How it was run: as §1

[16] = compound: CC1=CC=C(C=C1)SC2=C3C=C(SC3=CN=C2)C(=O)N
How it was run: as §1

Measured: log2 fold change

REEP5 (UniProt Q00765)
Sequence of UniProt Q00765 (Q00765 whole entry, looked up): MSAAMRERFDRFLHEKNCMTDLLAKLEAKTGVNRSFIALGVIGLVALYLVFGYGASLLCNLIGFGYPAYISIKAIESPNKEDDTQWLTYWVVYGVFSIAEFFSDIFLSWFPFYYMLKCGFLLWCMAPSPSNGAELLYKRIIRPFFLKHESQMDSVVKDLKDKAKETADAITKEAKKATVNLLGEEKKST
inactive: erlotinib 0.017 | [1] -0.041 | [2] 0.022 | [3] 0.036 | [4] 0.001 | [5] -0.008 | [6] -0.077 | [7] -0.008 | [8] 0.015 | IRAK-1-4 Inhibitor I 0.025 | ibrutinib 0.043 | [9] 0.004 | ralimetinib -0.014 | [10] -0.01 | [11] -0.037 | [12] 0.017 | [13] -0.039 | [14] 0.004 | [15] -0.016 | [16] -0.042

RAB3IL1 (UniProt E9PK89)
inactive: erlotinib -0.016 | [1] -0.075 | [2] 0.124 | [3] 0.013 | [4] -0.048 | [5] -0.04 | [6] 0.093 | [7] -0.034 | [8] -0.12 | IRAK-1-4 Inhibitor I 0.109 | ibrutinib 0.066 | [9] 0.045 | ralimetinib -0.028 | [10] -0.08 | [11] -0.069 | [12] 0.052 | [13] 0.071 | [14] 0.025 | [15] 0.135 | [16] -0.031

RPL8 (UniProt P62917)
inactive: erlotinib 0.001 | [1] -0.307 | [2] -0.024 | [3] -0.025 | [4] -0.026 | [5] 0.007 | [6] 0.109 | [7] 0.019 | [8] -0.085 | IRAK-1-4 Inhibitor I -0.005 | ibrutinib 0.031 | [9] 0.007 | ralimetinib 0.01 | [10] -0.002 | [11] -0.008 | [12] 0.012 | [13] -0.045 | [14] -0.076 | [15] -0.013 | [16] 0.011

RPTOR (UniProt Q8N122)
Sequence of UniProt Q8N122 (Q8N122 whole entry, looked up): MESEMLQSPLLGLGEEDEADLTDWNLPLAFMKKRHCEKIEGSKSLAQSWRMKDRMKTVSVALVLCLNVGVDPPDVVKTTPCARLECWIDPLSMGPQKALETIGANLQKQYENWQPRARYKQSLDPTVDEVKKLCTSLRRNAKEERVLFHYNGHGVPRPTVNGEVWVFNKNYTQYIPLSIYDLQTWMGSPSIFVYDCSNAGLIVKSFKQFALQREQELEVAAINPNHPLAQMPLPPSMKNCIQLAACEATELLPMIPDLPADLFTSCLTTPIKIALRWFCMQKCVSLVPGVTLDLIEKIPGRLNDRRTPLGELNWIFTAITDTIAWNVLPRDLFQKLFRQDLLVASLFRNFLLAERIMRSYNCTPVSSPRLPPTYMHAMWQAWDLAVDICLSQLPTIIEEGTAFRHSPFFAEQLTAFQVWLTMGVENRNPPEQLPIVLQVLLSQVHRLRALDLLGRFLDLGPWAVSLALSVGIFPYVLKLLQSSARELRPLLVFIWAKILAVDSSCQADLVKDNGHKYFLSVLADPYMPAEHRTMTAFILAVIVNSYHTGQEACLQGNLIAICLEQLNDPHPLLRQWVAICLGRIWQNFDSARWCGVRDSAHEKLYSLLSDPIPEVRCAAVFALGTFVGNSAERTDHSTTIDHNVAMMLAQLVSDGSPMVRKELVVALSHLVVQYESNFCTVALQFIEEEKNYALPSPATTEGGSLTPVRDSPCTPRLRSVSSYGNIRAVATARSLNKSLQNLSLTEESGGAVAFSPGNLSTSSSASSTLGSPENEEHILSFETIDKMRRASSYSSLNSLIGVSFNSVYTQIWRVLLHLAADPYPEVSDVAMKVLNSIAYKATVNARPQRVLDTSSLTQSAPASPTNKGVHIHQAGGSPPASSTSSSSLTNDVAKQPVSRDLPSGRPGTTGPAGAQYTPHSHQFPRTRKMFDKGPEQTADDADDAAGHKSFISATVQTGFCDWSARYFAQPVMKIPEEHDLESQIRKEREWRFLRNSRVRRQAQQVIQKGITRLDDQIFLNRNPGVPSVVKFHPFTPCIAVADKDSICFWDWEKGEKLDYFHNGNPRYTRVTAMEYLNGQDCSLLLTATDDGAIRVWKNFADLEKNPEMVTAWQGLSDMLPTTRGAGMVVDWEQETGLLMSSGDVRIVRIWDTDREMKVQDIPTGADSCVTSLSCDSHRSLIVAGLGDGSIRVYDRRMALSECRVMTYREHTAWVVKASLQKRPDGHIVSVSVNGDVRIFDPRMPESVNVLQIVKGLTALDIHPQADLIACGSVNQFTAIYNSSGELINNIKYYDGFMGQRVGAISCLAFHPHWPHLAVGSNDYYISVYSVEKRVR
inactive: erlotinib 0.032 | [1] 0.002 | [2] 0.062 | [3] 0.013 | [4] 0.017 | [5] -0.002 | [6] -0.002 | [7] -0.036 | [8] -0.015 | IRAK-1-4 Inhibitor I 0.003 | ibrutinib -0.042 | [9] 0.008 | ralimetinib -0.001 | [10] -0.045 | [11] -0.012 | [12] 0.005 | [13] -0.039 | [14] 0.005 | [15] 0.038 | [16] 0.01

SCO2 (UniProt O43819)
inactive: erlotinib 0.055 | [1] -0.09 | [2] 0.057 | [3] 0.023 | [4] -0.017 | [5] 0.085 | [6] 0.035 | [7] 0.014 | [8] 0.041 | IRAK-1-4 Inhibitor I -0.015 | ibrutinib -0.021 | [9] -0.065 | ralimetinib -0.02 | [10] -0.142 | [11] 0 | [12] -0.258 | [13] -0.009 | [14] 0.017 | [15] 0.01 | [16] -0.117

RASA2 (UniProt Q15283)
Sequence of UniProt Q15283 (Q15283 whole entry, looked up): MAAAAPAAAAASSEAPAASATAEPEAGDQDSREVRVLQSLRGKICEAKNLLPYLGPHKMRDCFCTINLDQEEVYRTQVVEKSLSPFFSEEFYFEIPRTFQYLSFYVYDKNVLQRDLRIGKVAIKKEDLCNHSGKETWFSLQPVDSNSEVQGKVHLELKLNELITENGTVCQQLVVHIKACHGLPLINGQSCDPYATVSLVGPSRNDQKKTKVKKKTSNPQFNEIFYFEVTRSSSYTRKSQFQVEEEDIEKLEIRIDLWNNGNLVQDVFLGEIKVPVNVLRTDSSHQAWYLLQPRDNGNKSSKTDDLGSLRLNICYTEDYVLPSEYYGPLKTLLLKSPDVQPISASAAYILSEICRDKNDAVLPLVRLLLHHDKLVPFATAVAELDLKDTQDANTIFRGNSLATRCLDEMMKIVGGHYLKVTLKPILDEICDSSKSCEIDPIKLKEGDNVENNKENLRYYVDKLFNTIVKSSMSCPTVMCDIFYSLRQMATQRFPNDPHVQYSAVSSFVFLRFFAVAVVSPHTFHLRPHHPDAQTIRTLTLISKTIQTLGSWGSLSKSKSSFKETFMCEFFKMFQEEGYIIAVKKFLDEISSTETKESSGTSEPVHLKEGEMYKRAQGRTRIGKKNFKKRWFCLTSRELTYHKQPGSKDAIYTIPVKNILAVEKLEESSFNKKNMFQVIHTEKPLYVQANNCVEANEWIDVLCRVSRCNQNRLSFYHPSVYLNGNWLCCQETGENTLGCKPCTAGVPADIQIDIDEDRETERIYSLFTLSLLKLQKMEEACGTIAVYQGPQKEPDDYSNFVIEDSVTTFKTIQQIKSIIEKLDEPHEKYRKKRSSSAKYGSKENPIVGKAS
inactive: erlotinib 0.016 | [1] -0.001 | [2] -0.054 | [3] -0.071 | [4] -0.028 | [5] 0.018 | [6] -0.069 | [7] -0.024 | [8] 0.028 | IRAK-1-4 Inhibitor I -0.003 | ibrutinib 0.034 | [9] -0.011 | ralimetinib 0.006 | [10] -0.038 | [11] 0.014 | [12] 0.023 | [13] 0.004 | [14] 0.033 | [15] 0.019 | [16] -0.013

RHOA (UniProt P61586)
Sequence of UniProt P61586 (P61586 whole entry, looked up): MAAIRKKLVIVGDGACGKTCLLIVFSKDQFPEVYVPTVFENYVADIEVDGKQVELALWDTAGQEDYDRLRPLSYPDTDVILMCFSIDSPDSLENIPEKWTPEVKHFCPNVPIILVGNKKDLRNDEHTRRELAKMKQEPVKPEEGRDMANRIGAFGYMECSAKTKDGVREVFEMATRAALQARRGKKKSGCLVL
inactive: erlotinib 0.001 | [1] -0.093 | [2] 0.049 | [3] -0.093 | [4] -0.09 | [5] 0.064 | [6] 0.038 | [7] -0.022 | [8] 0.039 | IRAK-1-4 Inhibitor I -0.022 | ibrutinib 0.36 | [9] -0.041 | ralimetinib 0.014 | [10] 0.094 | [11] 0.031 | [12] 0.003 | [13] 0.093 | [14] -0.02 | [15] -0.022 | [16] -0.006

RIOK3 (UniProt O14730)
Sequence of UniProt O14730 (O14730 whole entry, looked up): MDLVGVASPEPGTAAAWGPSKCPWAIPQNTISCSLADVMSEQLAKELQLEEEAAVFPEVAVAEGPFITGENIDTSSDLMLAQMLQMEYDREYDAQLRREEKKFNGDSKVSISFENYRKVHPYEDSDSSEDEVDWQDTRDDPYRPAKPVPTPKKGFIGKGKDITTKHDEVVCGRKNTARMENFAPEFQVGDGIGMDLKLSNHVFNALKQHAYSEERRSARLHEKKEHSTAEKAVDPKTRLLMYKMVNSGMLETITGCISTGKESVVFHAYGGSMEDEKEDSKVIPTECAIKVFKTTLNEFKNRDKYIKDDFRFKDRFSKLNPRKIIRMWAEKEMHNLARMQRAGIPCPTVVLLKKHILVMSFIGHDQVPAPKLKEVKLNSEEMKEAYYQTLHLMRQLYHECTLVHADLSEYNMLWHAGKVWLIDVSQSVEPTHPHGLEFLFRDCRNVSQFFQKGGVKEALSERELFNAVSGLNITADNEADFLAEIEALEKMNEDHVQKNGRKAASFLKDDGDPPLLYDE
inactive: erlotinib 0.043 | [1] -0.114 | [2] -0.057 | [3] 0.029 | [4] -0.011 | [5] 0.023 | [6] 0.092 | [7] 0.016 | [8] -0.006 | IRAK-1-4 Inhibitor I 0.016 | ibrutinib -0.021 | [9] -0.013 | ralimetinib 0.055 | [10] 0 | [11] 0.054 | [12] -0.011 | [13] -0.023 | [14] 0.001 | [15] 0.011 | [16] -0.093

RFC5 (UniProt P40937)
inactive: erlotinib 0.02 | [1] 0.024 | [2] -0.025 | [3] 0.036 | [4] -0.012 | [5] 0.029 | [6] -0.074 | [7] 0.004 | [8] 0.023 | IRAK-1-4 Inhibitor I 0.019 | ibrutinib -0.038 | [9] -0.001 | ralimetinib 0.046 | [10] 0.02 | [11] 0.012 | [12] -0.002 | [13] -0.009 | [14] 0.014 | [15] 0.025 | [16] 0.018

RPLP0P6 (UniProt Q8NHW5)
inactive: erlotinib -0.003 | [1] -0.069 | [2] -0.034 | [3] 0.026 | [4] -0.05 | [5] 0.009 | [6] 0.03 | [7] 0.024 | [8] 0.004 | IRAK-1-4 Inhibitor I 0.008 | ibrutinib 0.064 | [9] -0.005 | ralimetinib -0.01 | [10] -0.02 | [11] -0.009 | [12] -0.052 | [13] -0.028 | [14] 0.015 | [15] 0.01 | [16] -0.017

RBM23 isoform 2 (UniProt Q86U06)
Sequence of UniProt Q86U06 (Q86U06 whole entry, looked up): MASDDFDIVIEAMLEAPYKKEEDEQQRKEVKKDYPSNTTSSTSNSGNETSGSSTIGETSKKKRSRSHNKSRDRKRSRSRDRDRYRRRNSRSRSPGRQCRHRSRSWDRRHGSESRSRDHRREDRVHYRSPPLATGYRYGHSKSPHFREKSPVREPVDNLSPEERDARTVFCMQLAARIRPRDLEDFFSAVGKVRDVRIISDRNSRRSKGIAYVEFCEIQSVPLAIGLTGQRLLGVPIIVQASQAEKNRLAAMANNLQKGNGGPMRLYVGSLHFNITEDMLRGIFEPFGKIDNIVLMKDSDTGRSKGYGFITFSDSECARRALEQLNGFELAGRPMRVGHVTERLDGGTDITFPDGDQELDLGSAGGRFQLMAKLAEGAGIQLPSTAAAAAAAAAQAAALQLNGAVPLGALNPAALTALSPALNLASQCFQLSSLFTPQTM
inactive: erlotinib -0.056 | [1] 0.007 | [2] 0.012 | [3] -0.106 | [4] 0.148 | [5] -0.052 | [6] 0.001 | [7] -0.175 | [8] 0.091 | IRAK-1-4 Inhibitor I -0.004 | ibrutinib -0.125 | [9] -0.014 | ralimetinib 0.041 | [10] -0.096 | [11] 0.081 | [12] 0.151 | [13] -0.122 | [14] 0.112 | [15] -0.022 | [16] 0.05

RNF181 (UniProt Q9P0P0)
Sequence of UniProt Q9P0P0 (Q9P0P0 whole entry, looked up): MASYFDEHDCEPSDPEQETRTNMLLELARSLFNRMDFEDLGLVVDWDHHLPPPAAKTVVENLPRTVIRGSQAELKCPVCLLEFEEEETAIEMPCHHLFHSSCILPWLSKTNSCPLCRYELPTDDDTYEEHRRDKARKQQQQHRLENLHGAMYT
inactive: erlotinib 0.031 | [1] 0.037 | [2] 0.016 | [3] 0.036 | [4] -0.001 | [5] 0.022 | [6] -0.058 | [7] 0.03 | [8] 0.099 | IRAK-1-4 Inhibitor I -0.014 | ibrutinib 0.043 | [9] -0.024 | ralimetinib -0.001 | [10] -0.006 | [11] -0.005 | [12] -0.056 | [13] 0.008 | [14] 0.03 | [15] 0 | [16] 0.013

RPL31 (UniProt P62899)
inactive: erlotinib -0.018 | [1] -0.097 | [2] -0.03 | [3] -0.01 | [4] 0.001 | [5] 0 | [6] 0.038 | [7] 0.043 | [8] -0.039 | IRAK-1-4 Inhibitor I 0.026 | ibrutinib -0.031 | [9] -0.011 | ralimetinib 0.009 | [10] -0.022 | [11] 0.003 | [12] -0.06 | [13] -0.043 | [14] -0.013 | [15] -0.021 | [16] 0.016

RNASEH2B (UniProt Q5TBB1)
Sequence of UniProt Q5TBB1 (Q5TBB1 whole entry, looked up): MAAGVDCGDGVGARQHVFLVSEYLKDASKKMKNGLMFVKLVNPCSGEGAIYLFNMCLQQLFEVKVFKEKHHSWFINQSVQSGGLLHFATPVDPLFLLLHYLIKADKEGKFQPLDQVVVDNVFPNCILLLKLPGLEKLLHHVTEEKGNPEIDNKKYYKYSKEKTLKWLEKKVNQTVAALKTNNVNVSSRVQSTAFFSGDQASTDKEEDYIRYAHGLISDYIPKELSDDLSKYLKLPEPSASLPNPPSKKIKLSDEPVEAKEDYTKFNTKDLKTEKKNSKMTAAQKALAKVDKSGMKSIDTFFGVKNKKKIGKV
inactive: erlotinib -0.01 | [1] 0.006 | [2] -0.024 | [3] 0.019 | [4] -0.011 | [5] 0.009 | [6] 0.024 | [7] -0.01 | [8] -0.041 | IRAK-1-4 Inhibitor I -0.003 | ibrutinib -0.001 | [9] -0.032 | ralimetinib 0.026 | [10] 0 | [11] 0.031 | [12] -0.025 | [13] 0.024 | [14] 0.005 | [15] 0.025 | [16] 0.009

SERPINI1 (UniProt Q99574)
Sequence of UniProt Q99574 (Q99574 whole entry, looked up): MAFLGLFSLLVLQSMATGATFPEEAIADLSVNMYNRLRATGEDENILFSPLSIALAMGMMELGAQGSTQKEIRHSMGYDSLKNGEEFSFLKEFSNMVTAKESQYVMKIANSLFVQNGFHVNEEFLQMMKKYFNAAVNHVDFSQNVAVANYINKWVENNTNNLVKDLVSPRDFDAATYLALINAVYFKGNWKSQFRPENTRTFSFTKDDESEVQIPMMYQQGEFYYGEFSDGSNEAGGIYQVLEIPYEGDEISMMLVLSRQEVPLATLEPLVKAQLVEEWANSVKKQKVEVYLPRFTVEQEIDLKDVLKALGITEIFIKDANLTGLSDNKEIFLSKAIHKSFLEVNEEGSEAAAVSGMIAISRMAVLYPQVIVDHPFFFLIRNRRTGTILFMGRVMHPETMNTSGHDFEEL
inactive: erlotinib -0.003 | [1] -0.021 | [2] -0.037 | [3] 0.027 | [4] 0.054 | [5] -0.007 | [6] -0.117 | [7] 0.029 | [8] 0.038 | IRAK-1-4 Inhibitor I 0.031 | ibrutinib 0.063 | [9] 0.075 | ralimetinib 0.001 | [10] 0.024 | [11] 0.005 | [12] 0.056 | [13] 0.004 | [14] -0.024 | [15] -0.028 | [16] -0.054

RBM42 (UniProt Q9BTD8)
Sequence of UniProt Q9BTD8 (Q9BTD8 whole entry, looked up): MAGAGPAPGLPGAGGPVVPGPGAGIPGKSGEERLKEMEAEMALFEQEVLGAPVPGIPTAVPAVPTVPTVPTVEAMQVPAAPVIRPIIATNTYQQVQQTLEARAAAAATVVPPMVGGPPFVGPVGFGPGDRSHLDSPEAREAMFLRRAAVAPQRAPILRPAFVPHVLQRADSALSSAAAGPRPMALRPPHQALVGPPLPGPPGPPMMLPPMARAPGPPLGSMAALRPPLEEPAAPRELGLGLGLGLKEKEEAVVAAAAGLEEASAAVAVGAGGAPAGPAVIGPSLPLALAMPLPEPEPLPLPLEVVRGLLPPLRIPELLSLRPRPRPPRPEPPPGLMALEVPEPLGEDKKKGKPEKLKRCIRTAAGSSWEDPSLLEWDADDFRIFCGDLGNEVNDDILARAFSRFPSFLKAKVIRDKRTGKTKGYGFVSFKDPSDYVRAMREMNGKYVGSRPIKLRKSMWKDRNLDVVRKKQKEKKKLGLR
inactive: erlotinib -0.034 | [1] -0.161 | [2] 0.073 | [3] -0.062 | [4] -0.018 | [5] -0.009 | [6] -0.05 | [7] -0.017 | [8] -0.014 | IRAK-1-4 Inhibitor I 0.049 | ibrutinib 0.071 | [9] 0.02 | ralimetinib -0.011 | [10] -0.007 | [11] 0.081 | [12] 0.025 | [13] 0.04 | [14] -0.028 | [15] -0.005 | [16] 0.069
